# Source: PubChem (National Center for Advancing Translational Sciences (NCATS))
# D2 antag: antagonizes the human D2 dopamine receptor | P14416 | HEK293 TREx D2 cells, calcium flux, dopamine EC80 | inhibition, % at 10 µM | 340,000 tested, 2% active | AID 485344; in the data active means inhibition above about 30%; inactive means below that, where a call was filed
# Target sequence (P14416 whole entry, looked up): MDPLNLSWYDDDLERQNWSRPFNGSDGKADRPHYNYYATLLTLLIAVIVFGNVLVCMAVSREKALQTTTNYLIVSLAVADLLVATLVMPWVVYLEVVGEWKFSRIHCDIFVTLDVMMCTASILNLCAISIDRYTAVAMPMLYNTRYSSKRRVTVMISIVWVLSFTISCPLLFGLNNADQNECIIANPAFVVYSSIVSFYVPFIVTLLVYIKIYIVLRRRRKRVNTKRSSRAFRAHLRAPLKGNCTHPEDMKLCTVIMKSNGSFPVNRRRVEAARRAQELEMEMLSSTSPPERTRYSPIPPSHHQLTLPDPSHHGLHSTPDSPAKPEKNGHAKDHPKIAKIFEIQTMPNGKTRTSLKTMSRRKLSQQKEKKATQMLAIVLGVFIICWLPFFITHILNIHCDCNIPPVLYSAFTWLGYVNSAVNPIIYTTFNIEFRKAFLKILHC
#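 Tetracycline-induced HEK293 T-REx cells expressing D2 force-coupled to calcium signalling were dye-loaded, exposed to compound for 180 s, then challenged with an EC80 of dopamine; calcium flux was followed kinetically for a further 180 s.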
# D2 PAM-1: positive allosteric modulators of human D2 dopamine receptor | AID 624464 | 360,000 tested, 0.23% active | potentiation, % (test concentration not listed) | DiscoveRx D2 beta-arrestin cells, luminescence, 90 min; 100% = 57 uM dopamine signal; in the data active means potentiation above about 50%; inconclusive means mostly about 30% to 49%
#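 PathHunter D2 cells, attached overnight at 37 deg C, received compound in DMSO plus dopamine at EC20 (50 nM final) for 90 min at 37 deg C. Beta-arrestin recruitment was read as luminescence after 1 h with detection reagent at ambient temperature.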
# D2 PAM-2: positive allosteric modulators of human D2 dopamine receptor | P14416 | HEK293 T-REx D2, calcium flux, EC20 dopamine potentiation | potentiation, % at 10 µM | 340,000 tested, 0.34% active;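 active means potentiation over 3 SD above the plate norm, cut at about 30% in these data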
#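 Cells plated with tetracycline inducer and held overnight at 30 C; calcium dye loaded 30–90 min at room temperature; baseline taken, compound added and read 180 s; EC20 dopamine then added and read 180 s.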
# LDHA block: LDHA (human) enzyme inhibition. P00338. purified LDHA, NADH/diaphorase-resazurin fluorescence; active compounds read low. activity change, % (values are at about 110 or 230 µM). 480,000 tested, 0.15% active. AID 1347041; in the data active means activity change below about -30%; inconclusive means mostly about -25% to -30%
#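 Remaining NADH was detected by diaphorase (0.133 mg/mL) converting 37 µM resazurin to fluorescent resorufin, read at 0 and 20 minutes. The preceding 5-minute room-temperature reaction used 2 nM LDHA, 0.2 mM sodium pyruvate and 0.06 mM NADH at pH 7.4.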
# D2 ag-1: agonists of human D2 dopamine receptor | 340,000 tested, 0.53% active | activation, % at 2 µM | AID 485358 | P14416 | HEK293 T-REx D2 cells, calcium flux agonist mode;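 active means activation over 3 SD above normal in the single-dose calcium agonist read, cut at about 30% in these data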
#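 Tetracycline-induced HEK293 Trex cells with D2 receptor force-coupled to calcium signaling, plated overnight at 30 C and loaded with no-wash calcium dye. Calcium flux read kinetically for 180 s after compound addition; responses flag agonists.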
# D2 ag-2: agonists of human D2 dopamine receptor (beta-arrestin); P14416; DiscoveRx PathHunter D2 beta-arrestin, luminescence, 90 min; 100% = 57 uM dopamine signal; activation, % (no concentration beside the values); 360,000 tested, 0.084% active; in the data active means activation above about 40%; inconclusive means between about 15% and that limit
#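 Agonist mode: compounds alone added to overnight-plated D2 PathHunter cells for 90 min at 37 C, with 57 uM final dopamine (EC100) defining full response. Beta-arrestin recruitment detected by chemiluminescent reagent, read after 1 h at ambient temperature.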
# Hits are given with their value; 0 = inactive; ? = inconclusive; - = no result given; ! = not confirmed by another sample. This is a sample that favours compounds with a hit; in the whole collection about 2.1% have one here.
SMILES,D2 antag,D2 PAM-1,D2 PAM-2,LDHA block,D2 ag-1,D2 ag-2
O=C(Cn1c(=O)c2cccn2c2cccnc21)NCCCN1CCN(c2ccc(F)cc2)CC1,54,0,0,0,0,0
COc1ccc(-c2noc(-c3ccc(Cl)cc3[N+](=O)[O-])n2)cc1OC,0,89.1,0,0,0,?
Cc1c(Br)c([N+](=O)[O-])nn1C(C)C(=O)Nc1ccc2c(c1)OCO2 (stereo not drawn),40,0,0,0,0,0
COc1cccc(/C=C/C(=O)Nc2ccc3nc4n(c(=O)c3c2)CCCC4)c1OC,0,0,35,0,0,0
COc1cccc(OC)c1C(=O)NC(=O)Nc1c(C)cccc1C,32,0,0,0,0,0
CN(C)S(=O)(=O)c1cccc(C(=O)NCCNC(=O)c2cccc(S(=O)(=O)N(C)C)c2)c1,0,0,0,0,0,0
O=C(Nc1cc([N+](=O)[O-])ccc1O)c1cccc(C(=O)Nc2cc([N+](=O)[O-])ccc2O)c1,0,0,0,-35,0,0
CCn1c(=O)cc(SCC(=O)NCCCN2CCC(C)CC2)c2ccccc21,0,0,0,0,0,0
COC(=O)C1CSC2c3ccccc3C(=O)N12 (stereo not drawn),-,0,-,0,-,0
O=C(c1ccc(Br)cc1)c1coc2ccc(O)cc12,-,0,-,0,-,0
Cc1cc(C=O)c(C)n1-c1ccc(Cl)c(C(=O)O)c1,37,0,0,0,0,0
CCCCN(C(=O)C1CC(=O)N(c2ccc3c(c2)OCCO3)C1)c1c(N)n(CCC)c(=O)[nH]c1=O (stereo not drawn),-,0,-,0,-,0
COc1cc(N)c(Cl)cc1C(=O)N[C@@H]1CCN(CCCOc2ccc(F)cc2)C[C@@H]1OC,77,-,0,-,0,-
CC(=O)Nc1ccc(NC(=O)CN2CCN(c3cccc(C(F)(F)F)c3)CC2)cc1,0,0,0,0,0,0
Cc1nc2ccc(C(=O)N3CCCC(CO)(Cc4ccc(F)cc4F)C3)cc2nc1C (stereo not drawn),30,0,0,0,0,0
O=c1cc(CN2CCN(CCO)CC2)c2cc(O)ccc2o1,-,-,-,0,-,-
O=C(O)CCCC(=O)NCCN1CCCC1,-,-,-,0,-,-
Cc1cccc(NC2=NCC(=O)N2CCc2ccccc2)c1,37,0,0,0,0,0
C=C1CC(C)OC(c2ccccc2OCC(O)CN2CCCCC2)C1 (stereo not drawn),65,0,0,0,0,0
O=C(Nc1ncc(S(=O)(=O)c2ccc([N+](=O)[O-])cc2)s1)c1ccc2ccccc2c1,-,73.2,-,0,-,0
Cc1[nH][nH]c(=O)c1C=NCc1cccnc1,0,0,0,0,0,0
O=C(Cc1cccs1)Nc1ccc(S(=O)(=O)N2CCCCC2)cc1,0,0,0,0,0,0
COc1cccc(/C=C/C(=O)Nc2cccc(C(C)=O)c2)c1OC,0,0,0,0,0,0
Cc1ccc(C)c(CS(=O)CCC(=O)Nc2ccccc2)c1 (stereo not drawn),-,-,-,0,-,-
CCCc1nnc(SCC(=O)N2CCCC2)n1Cc1ccco1,0,0,0,0,40,0
SMILES,D2 antag,D2 PAM-1,D2 PAM-2,LDHA block,D2 ag-1,D2 ag-2
Cc1ccc(C(=O)NNC(=S)NC(=O)c2ccccc2)cc1,-,0,-,0,-,0
Cc1nn2c(=O)cc(CSc3nc4ccccc4[nH]3)nc2s1,39,0,0,0,0,0
COc1ccc(CN2CCCC(CO)(Cc3ccc(F)cc3F)C2)cc1 (stereo not drawn),43,0,0,0,0,0
Cc1ccc(S(=O)(=O)Oc2ccc(/C=C(/NC(=O)c3ccccc3)C(=O)Nc3ccccc3)cc2)cc1,0,0,0,0,0,0
CCCCCCCCOc1ccc(/C=C(/C#N)c2nc3ccccc3[nH]2)cc1,-,-,-,0,-,-
CC(=O)N1c2ccc(S(=O)(=O)N3CCC(C(=O)Nc4cccc(C)c4)CC3)cc2CC1C (stereo not drawn),0,0,0,0,0,0
CCCCNC(=O)CSc1cc(=O)n(C)c2ccccc12,35,0,0,0,0,0
CCCCC(=O)Nc1ccc2oc(-c3ccc(F)cc3Cl)nc2c1,-,-,-,0,-,-
O=C(Nc1ccc(F)c(Cl)c1)c1ccc2c(Cl)c3c(nc2c1)CCC3,-,-,-,0,-,-
Cc1ccc(NC(=O)CSc2nnc(-c3cnccn3)n2Cc2ccco2)cc1,32,0,0,0,0,0
COc1ccc(N(CC(=O)Nc2cccnc2)S(=O)(=O)c2ccccc2)cc1Cl,31,0,0,0,0,0
O=Cc1cc(O)ccc1Br,-,-,-,0,-,-
COc1ccc(OC)c(S(=O)(=O)Nc2cccc3c(O)cccc23)c1,-,0,-,0,-,0
O=C(Nc1ccccc1-c1nnn(CC(=O)N2CCCc3ccccc32)n1)c1ccc(Cl)cc1,47,0,0,0,0,0
CC(C)(C)NC(=O)C1CC(=O)OC1(C)C (stereo not drawn),0,0,33,0,0,0
CC(C)C[C@H]1CN=C(Nc2ccccc2)N1CCc1cccc(F)c1,-,0,-,0,-,0
O=c1oc(-c2ccco2)nc2ccccc12,36,0,0,0,0,0
COc1cccc2c1OC1(C)CC2NC(=O)N1 (stereo not drawn),-,0,-,0,-,0
CCOc1cc(/C=C/c2ncc(C(=O)O)s2)cc(Cl)c1OC,-,-,-,0,-,-
CNC(=S)NC1CC2CCCC(C1)N2Cc1ccccc1OC (stereo not drawn),0,0,0,0,0,0
COc1cc(C(=O)Nc2ccc(S(=O)(=O)NC(C)(C)C)cc2)cc(OC)c1OC,0,0,0,0,0,0
COC(=O)/C(=C/Nc1ccc(O)cc1)[N+](=O)[O-],0,86,0,0,0,0
CN(C/C=C/c1ccccc1[N+](=O)[O-])Cc1ccccc1,57,0,0,0,0,0
Cc1ccc(NC(=O)c2cccc(S(=O)(=O)N3CCc4ccccc4C3)c2)nc1,31,0,0,0,0,0
O=C(O)c1cnc(-c2ccccc2)nc1Sc1ccccc1Cl,0,0,0,-31,0,0
SMILES,D2 antag,D2 PAM-1,D2 PAM-2,LDHA block,D2 ag-1,D2 ag-2
c1ccc(Nc2nc(NCc3ccc4c(c3)OCO4)nc3nccnc23)cc1,-,-,-,0,-,-
CCOC(=O)N1CCc2c(sc3c2C(=O)NC(c2cccc4ccccc24)N3)C1 (stereo not drawn),-,-,-,0,-,-
CCCCCCc1cc2c(-c3ccccc3)cc(=O)oc2cc1O,-,-,-,0,-,-
COc1cc2c(cc1OC)CN(C(=O)CN1C(=O)c3ccc([N+](=O)[O-])cc3C1=O)CC2,0,60,0,0,0,0
CN(Cc1ccccc1)Cc1nc2c(c(=O)n(C)c(=O)n2C)n1CCc1ccccc1,-,0,-,-31!,-,0
Cc1ccc(-c2ccc(/C=N/Nc3ccc(S(N)(=O)=O)cc3)o2)c([N+](=O)[O-])c1,-,-,-,0,-,-
CC(Oc1ccc(Cl)cc1Cl)C(=O)NCCc1cccs1 (stereo not drawn),-,-,-,0,-,-
COc1ccc(NC(=O)c2cc(S(=O)(=O)N3CCOCC3)cn2C)c(OC)c1,41,0,0,0,0,0
